Results on 32 sequences are retold here after article PMC12820563, “FoxP3 forms a head-to-head dimer in vivo and stabilizes its multimerization on adjacent microsatellites”.

Over roughly 16,000 sequences, “rpm ratio (pull-down/input)” has its median near 0.94; the highest 2% begin near 1.7. The sample as a whole holds a higher share of the highest values than the screen did.

This experiment addresses T1, MBP-FoxP1dN (Mus musculus, UniProt P58462 326-579).
T1 sequence: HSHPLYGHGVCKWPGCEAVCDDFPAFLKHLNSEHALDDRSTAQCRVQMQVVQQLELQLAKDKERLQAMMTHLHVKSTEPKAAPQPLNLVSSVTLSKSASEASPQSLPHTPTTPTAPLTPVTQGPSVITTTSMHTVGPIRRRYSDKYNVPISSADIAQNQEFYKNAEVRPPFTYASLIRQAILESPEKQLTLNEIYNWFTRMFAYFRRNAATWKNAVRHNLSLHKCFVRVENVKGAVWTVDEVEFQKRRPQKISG
The experiment can be described thus: PD-seq (MBP pull-down with sequencing); 20 mM Tris-HCl pH 7.5, 100 mM NaCl, 1.5 mM MgCl2, 0.4 uM protein, 0.1 uM dsDNA library, 30 min, room temperature, amylose pull-down; high values mean tight binding. The following applies: protein: recombinant; tags: His6-MBP; chain copies: 2; dsDNA, one strand shown. Put shortly:
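The N-terminus-lacking fragment of mouse FoxP3 or FoxP1 carried a His6-MBP tag and was expressed in E. coli. At 0.4 µM it was incubated with 0.1 µM Klenow-filled degenerate double-stranded DNA library for 30 min at room temperature in Tris pH 7.5 buffer with NaCl and MgCl2, and complexes were caught on amylose resin, washed three times, released with proteinase K, PCR-barcoded and Illumina-sequenced. Binding is reads-per-million enrichment of pull-down over input with replicates pooled.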
In the case of “GATGATTGTTCTCCCAGCTGATGAATTTGATCACTCGAGTAAACAAATTTTCCTAATCTTTCTGTTCAAGCGCCATCTAC”, the binding signal is 1.02 RPM ratio (pull-down/input).
Consider “GATGATTGTTCTCCCAGCTGATGAATTCCCGATGTCGAGTAAACAAATTTTCCTAATCTTTCTGTTCAAGCGCCATCTAC”, for which the binding signal was 0.877 RPM ratio (pull-down/input).
Take “GATGATTGTTCTCCCAGCTGATGAATTAGTGCAGTCGAGTAAACAAATTTTCCTAATCTTTCTGTTCAAGCGCCATCTAC”: the binding signal is 0.937 RPM ratio (pull-down/input).
As for “GATGATTGTTCTCCCAGCTGATGAATTGTGATGCTCGAGTAAACAAATTTTCCTAATCTTTCTGTTCAAGCGCCATCTAC”, the binding signal was 1.54 RPM ratio (pull-down/input).
Regarding “GATGATTGTTCTCCCAGCTGATGAATTATGTTCTTCGAGTAAACAAATTTTCCTAATCTTTCTGTTCAAGCGCCATCTAC”, the binding signal was 1.15 RPM ratio (pull-down/input).
As to “GATGATTGTTCTCCCAGCTGATGAATTGATATTATCGAGTAAACAAATTTTCCTAATCTTTCTGTTCAAGCGCCATCTAC”, the binding signal is 1.92 RPM ratio (pull-down/input).
The value for “GATGATTGTTCTCCCAGCTGATGAATTACTATCATCGAGTAAACAAATTTTCCTAATCTTTCTGTTCAAGCGCCATCTAC” was 1.28 RPM ratio (pull-down/input); that for “GATGATTGTTCTCCCAGCTGATGAATTCTACACATCGAGTAAACAAATTTTCCTAATCTTTCTGTTCAAGCGCCATCTAC” was 1.06 RPM ratio (pull-down/input); that for “GATGATTGTTCTCCCAGCTGATGAATTCGGTAGATCGAGTAAACAAATTTTCCTAATCTTTCTGTTCAAGCGCCATCTAC” was 0.874 RPM ratio (pull-down/input).
For “GATGATTGTTCTCCCAGCTGATGAATTACTAATATCGAGTAAACAAATTTTCCTAATCTTTCTGTTCAAGCGCCATCTAC”, the binding signal was 1.73 RPM ratio (pull-down/input).
“GATGATTGTTCTCCCAGCTGATGAATTATTTTTTTCGAGTAAACAAATTTTCCTAATCTTTCTGTTCAAGCGCCATCTAC”: the binding signal is 1.5 RPM ratio (pull-down/input).
With “GATGATTGTTCTCCCAGCTGATGAATTATAAAAATCGAGTAAACAAATTTTCCTAATCTTTCTGTTCAAGCGCCATCTAC”, the binding signal is 1.08 RPM ratio (pull-down/input).
As to “GATGATTGTTCTCCCAGCTGATGAATTAATTACATCGAGTAAACAAATTTTCCTAATCTTTCTGTTCAAGCGCCATCTAC”, the binding signal is 1.26 RPM ratio (pull-down/input).
Turning to “GATGATTGTTCTCCCAGCTGATGAATTAATCTAATCGAGTAAACAAATTTTCCTAATCTTTCTGTTCAAGCGCCATCTAC”, the binding signal was 1.1 RPM ratio (pull-down/input).
On to “GATGATTGTTCTCCCAGCTGATGAATTGTGTTGGTCGAGTAAACAAATTTTCCTAATCTTTCTGTTCAAGCGCCATCTAC”, for which the binding signal is 1.92 RPM ratio (pull-down/input).
“GATGATTGTTCTCCCAGCTGATGAATTATGTGTGTCGAGTAAACAAATTTTCCTAATCTTTCTGTTCAAGCGCCATCTAC”: the binding signal was 1.4 RPM ratio (pull-down/input).
In the case of “GATGATTGTTCTCCCAGCTGATGAATTGGTCAGGTCGAGTAAACAAATTTTCCTAATCTTTCTGTTCAAGCGCCATCTAC”, the binding signal was 0.794 RPM ratio (pull-down/input).
For “GATGATTGTTCTCCCAGCTGATGAATTCCTGTTGTCGAGTAAACAAATTTTCCTAATCTTTCTGTTCAAGCGCCATCTAC”, the binding signal was 2.34 RPM ratio (pull-down/input).
For “GATGATTGTTCTCCCAGCTGATGAATTGCTGATGTCGAGTAAACAAATTTTCCTAATCTTTCTGTTCAAGCGCCATCTAC” the value was 1.22 RPM ratio (pull-down/input); for “GATGATTGTTCTCCCAGCTGATGAATTGTGGGAATCGAGTAAACAAATTTTCCTAATCTTTCTGTTCAAGCGCCATCTAC”, 1.08 RPM ratio (pull-down/input); for “GATGATTGTTCTCCCAGCTGATGAATTATTTCCTTCGAGTAAACAAATTTTCCTAATCTTTCTGTTCAAGCGCCATCTAC”, 1.04 RPM ratio (pull-down/input).
For the sequence “GATGATTGTTCTCCCAGCTGATGAATTGTTTATTTCGAGTAAACAAATTTTCCTAATCTTTCTGTTCAAGCGCCATCTAC”, the binding signal is 2.77 RPM ratio (pull-down/input).
In the case of “GATGATTGTTCTCCCAGCTGATGAATTTCGCATTTCGAGTAAACAAATTTTCCTAATCTTTCTGTTCAAGCGCCATCTAC”, the binding signal is 1.28 RPM ratio (pull-down/input).
Consider “GATGATTGTTCTCCCAGCTGATGAATTCATATTGTCGAGTAAACAAATTTTCCTAATCTTTCTGTTCAAGCGCCATCTAC”, for which the binding signal was 1.9 RPM ratio (pull-down/input).
With “GATGATTGTTCTCCCAGCTGATGAATTCGCGGACTCGAGTAAACAAATTTTCCTAATCTTTCTGTTCAAGCGCCATCTAC”, the binding signal was 0.757 RPM ratio (pull-down/input).
With “GATGATTGTTCTCCCAGCTGATGAATTGAATTGTTCGAGTAAACAAATTTTCCTAATCTTTCTGTTCAAGCGCCATCTAC”, the binding signal was 0.984 RPM ratio (pull-down/input).
As for “GATGATTGTTCTCCCAGCTGATGAATTCCGAGATTCGAGTAAACAAATTTTCCTAATCTTTCTGTTCAAGCGCCATCTAC”, the binding signal was 0.799 RPM ratio (pull-down/input).
The value for “GATGATTGTTCTCCCAGCTGATGAATTTGCAGCATCGAGTAAACAAATTTTCCTAATCTTTCTGTTCAAGCGCCATCTAC” was 1.09 RPM ratio (pull-down/input); that for “GATGATTGTTCTCCCAGCTGATGAATTGTGTATCTCGAGTAAACAAATTTTCCTAATCTTTCTGTTCAAGCGCCATCTAC” was 1.67 RPM ratio (pull-down/input); that for “GATGATTGTTCTCCCAGCTGATGAATTCTTTTCATCGAGTAAACAAATTTTCCTAATCTTTCTGTTCAAGCGCCATCTAC” was 1.07 RPM ratio (pull-down/input).
The value for “GATGATTGTTCTCCCAGCTGATGAATTTTTTGCCTCGAGTAAACAAATTTTCCTAATCTTTCTGTTCAAGCGCCATCTAC” was 0.956 RPM ratio (pull-down/input); that for “GATGATTGTTCTCCCAGCTGATGAATTATCTAGATCGAGTAAACAAATTTTCCTAATCTTTCTGTTCAAGCGCCATCTAC” was 0.863 RPM ratio (pull-down/input).
